PubChem BioAssay AID651690 (Sanford-Burnham Center for Chemical Genomics, 2012)
This is one part of the list. Unmarked numbers belong to inactive results. Active and inactive are the calls of the source. No stated cut-off is given here; in the data, active means inhibition mostly above about 32% (no sharp cut-off); inactive means mostly below about 29%.

Target: Sentrin-specific protease 1 (Homo sapiens) (UniProt Q9P0U3)
Assay: human SENP1 catalytic domain inhibitors, confirmation, biochemical, kinetic FRET, single concentration (AID 651690);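 further: 0% = DMSO with enzyme and 100% = no enzyme substrate only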
Conditions: recombinant SENP1, CyPet-SUMO1-YPet FRET kinetic cleavage; at 10 µM; stronger effect = higher value

Chain of Sentrin-specific protease 1 (Homo sapiens) (Q9P0U3 419-644 limits assumed): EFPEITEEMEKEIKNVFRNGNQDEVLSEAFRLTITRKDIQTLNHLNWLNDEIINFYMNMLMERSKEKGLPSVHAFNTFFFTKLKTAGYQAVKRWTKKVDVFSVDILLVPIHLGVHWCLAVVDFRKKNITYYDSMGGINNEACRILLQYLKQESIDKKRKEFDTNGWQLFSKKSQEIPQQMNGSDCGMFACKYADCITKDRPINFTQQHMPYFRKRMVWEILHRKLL

Compound	inhibition
COc1cc(/C=C2\CCCc3c2nc2ccccc2c3C(=O)O)cc(Cl)c1O	63.6% (active)
O=C1/C(=C/c2coc3ccc(O)cc3c2=O)SC(=S)N1c1ccccc1	-0.025%
CC(=O)c1cccc(-c2cnc3c(NC=O)cc(-c4ccc(N(C)C)cc4)cn23)c1	48.5% (active)
COc1ccc(OC)c(C2C3=C(N=c4s/c(=C\c5cccc(O)c5)c(=O)n42)c2ccccc2CC3)c1 (stereo unspecified)	19.3%
N/C(=N\OC(=O)N1c2ccccc2Sc2ccccc21)c1ccc(Br)cc1	0.1%
CCCCCn1nnnc1-c1nc2cc3ccccc3cc2[nH]c1=O	56.7% (active)
Cc1cc(C(=O)N/N=C/c2ccc(N3CCOCC3)cc2)c(C)o1	17.6%
COc1ccc(N2C(=O)C3C(C2=O)C(C(=O)c2ccccc2)N2CCCC32)cc1 (stereo unspecified)	23.7%
Cn1c(-c2sc3cc(C(F)(F)F)cnc3c2-c2ccccc2)n[nH]c1=S	11.8%
O=C1C=C(c2cccc(Cl)c2O)C[C@@H](c2ccc(F)cc2)C1	74.6% (active)
CCOC(=O)C1CCN(c2ncnc3c2c(-c2ccccc2)cn3-c2ccc(C)cc2)CC1	10.2%
O=C1CC[C@@H]2CC3(C[C@@H]4CCN1[C@H]24)Nc1cc([N+](=O)[O-])ccc1NC3=NC1CCCCC1 (stereo partly specified)	2.83%
O=C(CCN1C(=O)/C(=C/c2cccs2)SC1=S)NNC(=O)c1cccc(O)c1	44.5% (active)
O=C(NC(=O)c1ccccc1)Nc1ccccc1O	-0.175%
Cc1ccc2c(c1)nnc1nnc(SCC(=O)O)n12	46.3% (active)
Cc1ccc(C(=O)N/N=C\c2cc(Br)c(Br)o2)cn1	14.5%
c1coc(-c2nc3nc4ccccc4n3nc2-c2ccco2)c1	13.5%
Cc1cccc(C)c1Nc1c(-c2ccccc2O)nc2ncccn12	8.55%
Fc1cccc(Cc2c(-c3cccc(Cl)c3)nc3ccc(Br)cn23)c1	3.67%
CCN(CC)S(=O)(=O)c1cc([N+](=O)[O-])ccc1N=Nc1c(O)n(C)c2ccccc12	-1.62%
O=[N+]([O-])c1ccc(N=NNc2ccc([N+](=O)[O-])cc2)cc1	11.6%
